This passage reports Potency, IC50 (viability decrease) and outcome results from PubChem BioAssay (NCATS).

Experiment [1] is described as follows: Identifying Small Molecule Inhibitors of Pancreatic Cancer Stem Cells (SN12C, Adherent) (AID 1259358).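 Also: cell survival measured after 48 h of compound exposure.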 Also: potency is read from the fitted curve at half-maximal effect. In a few lines: (§1)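 Cytotoxicity read by CellTiter-Glo luminescence after 48 h compound exposure at 37C; percent activity scaled between DMSO-treated cells and cell-free wells. Spheroid formats used cells pre-formed 14 days in stem cell media on hydrogel.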

Experiment [2] is described as follows: Identifying Small Molecule Inhibitors of Pancreatic Cancer Stem Cells (SN12C, Spheroid) (AID 1259360). Also: potency is read from the fitted curve at half-maximal effect. To be noted: Potency: SN12C spheroid viability. A digest of the protocol:
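Endpoint: ATP-based luminescence, 48 h drug exposure. Bortezomib at 9.2 uM final as full-kill control; DMSO vehicle as negative control; activity normalized between vehicle and cell-free wells.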

Experiment [3] in a line: Identifying Small Molecule Inhibitors of Pancreatic Cancer Stem Cells (A278, Adherent) (AID 1259361). Also: nearly all actives have a fitted effect of over 35% in size. A digest of the protocol: as §1
Experiment [4] can be described thus: Identifying Small Molecule Inhibitors of Pancreatic Cancer Stem Cells (Panc1, Spheroid) (AID 1259359).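 Also: compound exposure lasted 48 h before reading.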 Also: potency is read from the fitted curve at half-maximal effect. From the text: Progenitor-like cancer cells, often referred to as cancer stem cells (CSC), are believed to be the drivers of therapeutic resistance and rapid recurrence. CSCs are postulated to reside in specific niches characterized by low oxygen tension, limited nutrient supply, and high redox load. Selectively targeting CSC, alone or in combination with cytotoxic agents, as a means to produce durable remissions is an appealing concept. Modeling these cells in in vitro setting is an important step in finding new therapies and/or targets. Multiple reports highlight that forcing cells in culture into 3-dimensionaly architectures (spheroids) re-establishes key progenitor-like transcriptional signatures. Pancreatic cancer is among the diseases with the most dismal outlook which is driven, largely, by recurance following front-line therapies. […] In hopes of deriving new insight into the targeting of these pancreatic CSCs we examined three established pancreatic cancer cell lines in cytotoxicity assays versus a collection of approved and investigational drugs. Importantly, we screened these lines as traditional monolayer (2D) and spheroid (3D) formats to gain an appreciation of agents with differential activity.
Multicellular tumor spheroids from Panc1, MiaPaCa-2, and the primary low-passage tissue culture line SB.06 were seeded in stem cell media (SCM) in nonadherent 6-well plates coated with hydrogel (Corning Life Sciences, Chelmsford, Mass) and pancreatic spheres generated for 14 days before screening. Cells were seeded into 1536-well solid-bottom white tissue culture treated Greiner Bio One Plates (789173-F) using a MultiDrop Combi (Thermofisher Scientific) dispenser and a small sterile cassette. One column was media alone to be used as a :"no cells" control. The plates were then covered with sterilized stainless steel gasketed lids from Kalypsys. After allowing cells to attach for 4 hours, 23 nL of test compound or control (negative control DMSO and positive control 9.2 uM Bortezomib-final) were added from a 1536-well polypropylene compound source plate to each well using a 1536 head pin tool from Kalypsys. Cells were then incubated for 48 hours at 37C, 95% relative humidity and 5% CO2. After 48 hours, plates were removed from the incubator and 3 uL of CellTiter-Glo (Promega) was added using an Aurora Flying Reagent Dispenser Bioraptor. Plates were incubated at room temperature for 10 minutes prior to reading the luminescence on the Viewlux (PerkinElmer). The relative luciferase units are used to calculate the percent activity using the activity of DMSO in the cells and no cells columns for normalization of no inhibition and full inhibition respectively.

Experiment [5] in a line: P-glycoprotein substrates identified in KB-8-5-11 adenocarcinoma cell line, qHTS therapeutic library screen (AID 1346987). Also: nearly all actives have a fitted effect of over 65% in size. Also: potency is read from the fitted curve at half-maximal effect. In a few lines:
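In this qHTS, P-gp-rich KB-8-5-11 cells received library compounds across a concentration range. Viability was quantified by luminescence after 72 h at 37 degree C.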
(In general: qHTS replaces the single test concentration by a dilution series.)

Experiment [6] in a line: Identifying Small Molecule Inhibitors of Pancreatic Cancer Stem Cells (Panc1, Adherent) (AID 1259362).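 Also: compound exposure lasted 48 h before the viability read.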 To be noted: Potency: viability. In a few lines: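 Adherent (2D) versus sphere (3D) formats; spheres generated 14 d in SCM beforehand. Compound transferred by pin tool after 4 h, 48 h incubation, CellTiter-Glo endpoint.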
The nature of experiment [7]: P-glycoprotein substrates identified in KB-3-1 adenocarcinoma cell line, qHTS therapeutic library screen (AID 1346986). Also: nearly all actives have a fitted effect of over 60% in size.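 Also: potency is read from the fitted curve at half-maximal effect; potency is for cytotoxicity meaning loss of cell viability.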 In a few lines: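 Dose-response cytotoxicity, KB-3-1 vs P-gp-high KB-8-5-11, no colchicine in assay medium. Read: CellTiter-Glo at 72 h.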
Experiment [8] can be described thus: Natriuretic polypeptide receptor (hNpr1) antagonism - Pilot counterscreen GloSensor control cell line (AID 1347045; calls by dose curve; also: series mostly up to about 38 µM). A digest of the protocol:
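HEK293 cGMP-sensor cells; 2% GloSensor reagent 2 h RT; LOPAC compounds in 1:5 titrations 30-50 min; 50 uM SNP 20 min; luminescence pre-read and post-read.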
(A counterscreen serves to expose hits that act by an unwanted route or on another target.)

Experiment [9] deals with Atrial natriuretic peptide receptor 1 (Homo sapiens) (UniProt P16066). Put plainly: Natriuretic polypeptide receptor (hNpr1) antagonism - Pilot screen (AID 1347049; calls by dose curve;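 also: HEK293 cells with hNpr1 and GloSensor cGMP luciferase stimulated by 0.1 nM hNppA; agonist-evoked cGMP luminescence read 20 min after hNppA addition; series mostly up to about 58 µM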). A digest of the protocol: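 Receptor antagonism read as cGMP-dependent luminescence in hNpr1/pGS-40F HEK293 cells: pre-read after 30 min compound exposure, post-read 20 min after hNppA agonist at 0.1 nM final, all at room temperature, protected from light; A-71915 titration as control.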
Chain of Atrial natriuretic peptide receptor 1 (Homo sapiens) (P16066 whole entry, looked up): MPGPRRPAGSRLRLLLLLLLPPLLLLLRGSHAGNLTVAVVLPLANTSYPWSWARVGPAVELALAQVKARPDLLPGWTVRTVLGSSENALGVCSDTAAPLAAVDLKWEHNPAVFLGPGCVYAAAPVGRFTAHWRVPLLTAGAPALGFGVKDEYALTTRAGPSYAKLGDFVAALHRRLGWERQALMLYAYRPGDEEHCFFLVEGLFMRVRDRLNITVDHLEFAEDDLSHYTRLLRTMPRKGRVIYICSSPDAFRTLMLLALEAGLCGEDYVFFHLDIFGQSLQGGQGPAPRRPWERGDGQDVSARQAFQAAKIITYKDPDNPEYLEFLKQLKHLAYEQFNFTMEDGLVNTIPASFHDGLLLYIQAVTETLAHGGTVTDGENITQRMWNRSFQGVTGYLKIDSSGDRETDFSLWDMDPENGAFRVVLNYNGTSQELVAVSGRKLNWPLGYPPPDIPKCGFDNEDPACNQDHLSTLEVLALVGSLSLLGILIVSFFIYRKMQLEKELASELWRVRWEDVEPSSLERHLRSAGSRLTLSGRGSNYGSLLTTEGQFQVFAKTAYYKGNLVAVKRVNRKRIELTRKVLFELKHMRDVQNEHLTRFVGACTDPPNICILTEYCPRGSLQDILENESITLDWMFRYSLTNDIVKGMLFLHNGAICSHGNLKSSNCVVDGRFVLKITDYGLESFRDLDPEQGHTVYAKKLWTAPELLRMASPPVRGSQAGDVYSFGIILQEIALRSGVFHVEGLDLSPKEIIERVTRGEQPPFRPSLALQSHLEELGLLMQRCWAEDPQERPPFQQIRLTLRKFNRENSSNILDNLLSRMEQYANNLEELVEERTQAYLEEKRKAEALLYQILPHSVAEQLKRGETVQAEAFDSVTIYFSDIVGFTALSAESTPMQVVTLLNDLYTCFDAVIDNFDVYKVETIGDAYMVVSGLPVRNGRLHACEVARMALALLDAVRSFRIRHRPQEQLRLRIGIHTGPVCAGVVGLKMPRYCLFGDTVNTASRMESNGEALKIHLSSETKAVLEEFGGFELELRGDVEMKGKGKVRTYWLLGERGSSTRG

For experiment [10], the target named is Atrial natriuretic peptide receptor 2 (Homo sapiens) (UniProt P20594). Kind of experiment: Natriuretic polypeptide receptor (hNpr2) antagonism - Pilot subtype selectivity assay (AID 1347050; calls by dose curve). A digest of the protocol:
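Antagonist mode: compounds (LOPAC1280, seven 1:5 dilutions) added 30 min before 1 nM hNppC stimulation of hNpr2-HEK293 cGMP-sensor cells; luminescence read before and 20 min after agonist at ambient temperature.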

Structures are written as SMILES. Results filed as inconclusive are left out. Unmarked numbers belong to inactive results. Active and inactive are the calls of the source. Unless noted, calls follow the shape of the dose curve; as a rule, active = well fitted curve in the direction sought with a large enough effect; inconclusive = small, poorly fitted or top-dose-only effect, or another doubt; inactive = no such curve, though single readings can be large; an effect the other way counts as inactive or inconclusive.

Chain of Atrial natriuretic peptide receptor 2 (Homo sapiens) (P20594 whole entry, looked up): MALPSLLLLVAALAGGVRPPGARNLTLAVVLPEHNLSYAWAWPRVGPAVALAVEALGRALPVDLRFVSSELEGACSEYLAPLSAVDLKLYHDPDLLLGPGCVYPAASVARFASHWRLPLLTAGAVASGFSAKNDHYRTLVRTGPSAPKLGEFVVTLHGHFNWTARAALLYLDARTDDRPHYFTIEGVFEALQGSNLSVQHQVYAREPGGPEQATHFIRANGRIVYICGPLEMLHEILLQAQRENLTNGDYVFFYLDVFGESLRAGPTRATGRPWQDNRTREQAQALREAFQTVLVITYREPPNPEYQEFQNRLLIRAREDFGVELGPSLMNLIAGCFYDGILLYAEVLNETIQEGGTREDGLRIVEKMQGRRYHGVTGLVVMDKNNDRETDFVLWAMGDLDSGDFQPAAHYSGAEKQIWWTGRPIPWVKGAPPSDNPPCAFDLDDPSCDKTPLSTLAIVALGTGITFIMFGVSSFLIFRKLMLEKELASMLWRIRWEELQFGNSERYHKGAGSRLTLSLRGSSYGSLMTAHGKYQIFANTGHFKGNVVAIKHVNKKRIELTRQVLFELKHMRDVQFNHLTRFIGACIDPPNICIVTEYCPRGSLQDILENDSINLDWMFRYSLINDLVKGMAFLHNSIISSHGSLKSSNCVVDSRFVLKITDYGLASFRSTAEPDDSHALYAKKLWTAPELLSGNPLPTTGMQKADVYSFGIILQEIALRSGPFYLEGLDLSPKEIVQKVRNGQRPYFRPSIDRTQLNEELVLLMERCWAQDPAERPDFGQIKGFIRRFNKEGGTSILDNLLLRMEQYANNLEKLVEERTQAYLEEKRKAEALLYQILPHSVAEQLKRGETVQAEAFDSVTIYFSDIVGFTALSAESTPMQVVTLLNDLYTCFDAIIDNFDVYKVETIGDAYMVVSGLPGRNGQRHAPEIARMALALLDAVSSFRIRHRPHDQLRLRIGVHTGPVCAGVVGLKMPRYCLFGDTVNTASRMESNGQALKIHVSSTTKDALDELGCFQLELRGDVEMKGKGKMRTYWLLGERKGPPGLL

Take `COc1ccc(-c2c(-c3ccc(O)cc3O)n[nH]c2C)cc1`: the Potency result in [1] and in [2] was “inactive” each time. Further, the IC50 (viability decrease) in experiment [3] was 26.4 µM (active).

`COc1ccc(-c2ccc3c(N4CCOCC4)nc(N4C[C@@H](C)O[C@@H](C)C4)nc3n2)cc1CO`: the Potency in [1] was 0.235 µM (active); in experiment [4] it was 1.05 µM (active); in experiment [2], 0.372 µM (active); in [5] it was 0.296 µM (active).

Regarding `CC1(C)Cc2c(-c3ccccc3)c(-c3ccc(Cl)cc3)c(CC(=O)O)n2C1`, the Potency result in experiment [1] and in experiment [2] was “inactive” each time.

Turning to `O=C1[C@H](Cc2ccc(O)cc2)N2C(=O)CCN(C(=O)NCc3ccccc3)[C@H]2CN1Cc1cccc2ccccc12`, the Potency in experiment [1] is 16.6 µM (active); in experiment [2], 20.9 µM (active). Moreover, the IC50 (viability decrease) in experiment [3] is 1.05 µM (active).

As to `CCn1c(-c2nonc2N)nc2c(C#CC(C)(C)O)ncc(OC[C@H]3CCCNC3)c21`, the Potency result in experiment [1], in experiment [4] and in experiment [5] was “inactive” in each case.

`Cc1ccc2c(c1)C(=O)[C@@]1(O)CCN(c3ccccc3)C1=N2`: the Potency entry in experiment [1] and in experiment [2] was “inactive” each time. In addition, the IC50 (viability decrease) entry in experiment [3] is “inactive”.

As for `CCCc1nc2c(C)cc(-c3nc4ccccc4n3C)cc2n1Cc1ccc(-c2ccccc2C(=O)O)cc1`, the Potency result in [1], in [2], in experiment [6] and in experiment [5] was “inactive” throughout. The IC50 (viability decrease) entry in experiment [3] was “inactive”.

Take `O=C(Nc1cccnc1)N1CCC(Cc2cccc(Oc3ccc(C(F)(F)F)cn3)c2)CC1`: the Potency result in experiment [1] and in experiment [2] was “inactive” in each case.

Regarding `Fc1ccc(Cl)cc1-c1nc(Nc2ccncc2)c2nccnc2n1`, the Potency entry in experiment [1], in [2], in experiment [6], in experiment [7] and in [5] was “inactive” in each case. In [3], the IC50 (viability decrease) entry was “inactive”.

For `CCc1cc(Nc2nccc(-c3c(-c4ccc(OC)c(C(=O)Nc5c(F)cccc5F)c4)nc4ccccn34)n2)c(OC)cc1N1CCC(N2CCN(S(C)(=O)=O)CC2)CC1`, the Potency entry in [1], in experiment [2], in experiment [6] and in experiment [5] was “inactive” throughout. In experiment [3], the IC50 (viability decrease) entry is “inactive”.

For `CCOc1cc(C(=O)Nc2ccc(Cl)c(-c3nc4ccccc4[nH]3)c2)cc(OCC)c1OCC`, the Potency entry in [1], in [2] and in experiment [6] was “inactive” throughout. The IC50 (viability decrease) entry in experiment [3] was “inactive”.

Turning to `C#Cc1cccc(Nc2ncnc3cc(OCCOC)c(OCCOC)cc23)c1`, the Potency in experiment [1] was 8.33 µM (active); in experiment [2], 16.6 µM (active). The IC50 (viability decrease) in experiment [3] was 7.43 µM (active). In addition, in experiment [6], the Potency result is “inactive”.

Turning to `Nc1cccc(S(=O)(=O)N2CCCN(S(=O)(=O)c3ccc4c(c3)OCCO4)CC2)c1`, the Potency entry in experiment [1], in experiment [2] and in experiment [6] was “inactive” throughout. The Potency in experiment [4] was 5.26 µM (active). In addition, the IC50 (viability decrease) result in [3] is “inactive”.

With `O=C(O)CCc1ccc(NCc2cccc(Oc3ccccc3)c2)cc1`, the Potency result in experiment [1], in [2], in experiment [6] and in [5] was “inactive” in each case. Further, in experiment [3], the IC50 (viability decrease) result is “inactive”.

In the case of `COc1ccccc1[C@H](c1cccc2ccccc12)[C@@](C)(C#N)C(=O)N1CCC(c2cccc(C(F)(F)F)c2)CC1`, the Potency entry in experiment [1], in [2] and in experiment [6] was “inactive” in each case. The IC50 (viability decrease) in experiment [3] is 6.62 µM (active).

Regarding `Cc1ccccc1C(C(=O)NC1CCCC1)N(C(=O)Cn1cnc2ccccc21)c1cccc(F)c1` (stereo not given), the Potency result in experiment [1] and in experiment [2] was “inactive” throughout.

For the compound `CCC(C)N(C)C(=O)c1cc2ccccc2c(-c2ccccc2Cl)n1` (stereo not given), the Potency result in experiment [1], in experiment [2], in experiment [6] and in [10] was “inactive” each time. In experiment [3], the IC50 (viability decrease) entry is “inactive”. Further, the compound was classed as inactive in [8] and in [9].

Turning to `O=c1[nH]c(-c2ccc(C(F)(F)F)cc2)nc2c1CSCC2`, the Potency result in [1], in experiment [2], in [6], in [7] and in experiment [5] was “inactive” each time. Besides, the IC50 (viability decrease) entry in experiment [3] is “inactive”.

For `Cc1cccc(-c2[nH]c(C(C)(C)C)nc2-c2ccc3nccnc3c2)n1`, the Potency entry in experiment [1], in experiment [2], in [6] and in [10] was “inactive” throughout. Also, the Potency in experiment [4] was 8.33 µM (active); in experiment [7], 3.26 µM (active); in experiment [5], 8.2 µM (active). The call in experiment [8] and in experiment [9] was inactive.

Regarding `Cc1cc([C@@H](C)Nc2ccccc2C(=O)O)c2nc(N3CCOCC3)cc(=O)n2c1`, the Potency in experiment [1] was 9.35 µM (active); in [2], 14.8 µM (active).

Consider `CCN(CCCO)CCCOc1ccc2c(Nc3cc(CC(=O)Nc4cccc(F)c4)[nH]n3)ncnc2c1`, for which the Potency entry in experiment [1] and in experiment [2] was “inactive” each time.

`O=C(OCC#CCSc1nnc(-c2ccc3ccccc3c2)o1)c1cc2ccccc2s1`: the Potency entry in experiment [1] and in experiment [2] was “inactive” throughout.

In the case of `CCN(c1ccccc1)c1cc(NC)[n+](C)c(C)n1`, the Potency entry in [1], in experiment [2], in experiment [6] and in [5] was “inactive” each time. Moreover, the IC50 (viability decrease) result in experiment [3] was “inactive”.

For the compound `Nc1nc2[nH]cc(CCc3ccc(C(=O)N[C@@H](CCC(=O)O)C(=O)O)cc3)c2c(=O)[nH]1`, the Potency in experiment [1] was 0.662 µM (active). In addition, the Potency entry in experiment [2] was “inactive”.

`CC(C)(C)OC(=O)CN(Cc1ccc(Cl)cc1)Cc1ccc([N+](=O)[O-])s1`: the Potency in [1] was 4.69 µM (active); in experiment [4], 7.43 µM (active). Moreover, the Potency result in experiment [2] was “inactive”.

Regarding `Cc1csc(NC(=O)c2sc3nc4c(c(C(F)(F)F)c3c2N)CCC4)n1`, the Potency entry in experiment [1], in experiment [2], in experiment [6] and in experiment [5] was “inactive” throughout. The IC50 (viability decrease) entry in experiment [3] was “inactive”.

For `CC(C)c1onc(-c2c(Cl)cccc2Cl)c1COc1ccc(/C=C/c2cccc(C(=O)O)c2)c(Cl)c1`, the Potency entry in [1] and in [6] was “inactive” each time. The Potency in [4] was 18.7 µM (active).

Regarding `S=C(NCc1ccc2c(c1)OCO2)N1CCN(c2ncnc3c2oc2ccccc23)CC1`, the Potency in experiment [1] was 13.2 µM (active); in experiment [4] it was 7.43 µM (active); in experiment [2], 14.8 µM (active). The IC50 (viability decrease) in experiment [3] was 4.18 µM (active).
